# Measurements: ChEMBL document CHEMBL1201862, “PubChem BioAssay data set” (2004)
# About 3,800 (7.5%) of roughly 51,000 sequences were called active. No stated cut-off is given here; in the data, active = GI50 up to about 1.1 µM and inactive = higher. This excerpt belongs to a sample that is enriched for actives. Results with a measured potency or affinity are listed apart.
# Test system: A498
row,Substance,GI50
1,"[Bis(aminomethyl)dimethylsilane]tetrachloroplatinum(IV), CHEMBL2146190",15.5 µM
2,"[Bis(aminomethyl)pentamethylenesilane]tetrachloropaltinum(IV), CHEMBL2146204",0.132 µM
3,"[Bis(aminomethyl)pentamethylenesilane]dichloropaltinum(II), CHEMBL2146202",0.279 µM
4,"mu-(1,7-nanodiamine-N,N')bis-(cis-aminedichloroplatimum (II)), CHEMBL2146215",66.5 µM
5,"[Bis(aminomethyl)tetramethylenesilane]dichloropaltinum(II), CHEMBL2146205",32.8 µM
6,"[Bis(aminomethyl)tetramethylenesilane]tetrachloropaltinum(IV), CHEMBL2146189",1.64 µM
7,"CISPLATIN, CHEMBL11359",8.24 µM
